The first test has as its target MON2. The test can be described thus: pooled miR-30 sensor sort-seq; sequence = guide strand. To be noted: shRNA.
For TAGAAAATCTGTCACAACCAAC, the sensor-assay potency score (higher = more potent) is -1.49.
Take TTGAATAGAGAGATTATCTGGA: the sensor-assay potency score (higher = more potent) came out at 0.727.
As to TTGGACATCTCCTTTAACGGGT, the sensor-assay potency score (higher = more potent) is -0.305.
On the same count and under the same terms, in the case of TAGTCGAAAACAAAGAACGATT it was -1.16; in that of TTCTTCAAGACTATTCTCCATT, -0.51.

A further test deals with MOV10. Described as above. To be noted: shRNA.
TTGAGTTTCACATCTGAGGGCA had a sensor-assay potency score (higher = more potent) of 0.674.
The same measure, in the same setting: the value for TATTCCTGCAGCTTCTTCTTGG was 0.321; that for TTGATCTCTGCGATCTCCTTAG was -0.607.
TTCACCTTGAAGGTCAGCCCAT: the sensor-assay potency score (higher = more potent) is -0.593.
The same measure, in the same setting: in the case of TTCTTCTACTGAACCCACCTTC it was -0.0526; in that of TTAATTGCCTCCACTAACGTGA, 0.283.
Take AAGCTGATCTTGAAGTCGCGGT: the sensor-assay potency score (higher = more potent) came out at 0.0595.
Same read-out and setting: the value for TTCAGGTAGGAAGTCACTGTGG was -0.627.
Regarding TTTCTTTACAGAACTCCAGGAA, the sensor-assay potency score (higher = more potent) was -0.0759.
Take TTGAAGGTAAAGTTCACCTTGA: the sensor-assay potency score (higher = more potent) was 0.564.
In turn, TTGTACAGGGAGTTGTAGGTGA yielded a sensor-assay potency score (higher = more potent) of 0.0022.
Same read-out and setting: in the case of TAACGTGACAGTCTTGCCGGTG it was -0.472.

The target of a further test is MPDU1. Described as above. The settings on record: shRNA.
Turning to TTTCACAGTCTGTCCTCTGTAG, the sensor-assay potency score (higher = more potent) stood at 0.208.
As to TCCTCTGTAGTGCATGACCAGG, the sensor-assay potency score (higher = more potent) was -1.87.
Still for that read-out and setting: in the case of TTGGTCGTAGCATTTCTCAGGT it was 0.125; in that of TAATAGTACATGTACAGGGCTT, -0.0728; in that of TGAATGGAAGTGAAGATTCGGG, -0.586.
In turn, TTACACAGCTGGAAATTGCTGC yielded a sensor-assay potency score (higher = more potent) of 0.224.
In turn, TTTCTCAGGTAAAAGAATCGGC displayed a sensor-assay potency score (higher = more potent) of 0.459.
Still for that read-out and setting: in the case of TTTCTAAGGATCTGGATCCATC it was -1.09.
The same measure, in the same setting: in the case of TTCCACTAAAAGAAAACCCTGG it was 0.439; in that of TAAAAGAATCGGCACGAGCAGC, -0.833.
On the same count and under the same terms, in the case of ATGCTGTAGACCATGGTCCCAG it was -1.15; in that of TAGTGCATGACCAGGAAGCAGA, -0.943.

In another test the target is MPG. Described as above. The settings on record: shRNA.
The sequence TAGCTGGTCGCTGCTTCTTTTG displayed a sensor-assay potency score (higher = more potent) of -2.15.
The same measure, in the same setting: the value for TCGACCACACTGACCCAGGGGC was -0.746.
TGGTCGAAGAACTCCAACCCCA: the sensor-assay potency score (higher = more potent) is -1.62.
TTCTTTTGCCCCATCCGTCGGC showed a sensor-assay potency score (higher = more potent) of -0.549.
In turn, TCATGCAGAAGTACATGCCGTA gave a sensor-assay potency score (higher = more potent) of 0.083.
Sequence TACAGCTTCATCCTGTGCCAGG returned a sensor-assay potency score (higher = more potent) of -1.03.
Still for that read-out and setting: the value for TTCATGCAGAAGTACATGCCGT was -0.872; that for AAGAACTCCAACCCCAGTCGGG was -0.896; that for TAAATGATGTACACGTACAGGG was -0.261.
Same read-out and setting: the value for TGCTCTAGCTGGTCGCTGCTTC was -0.856; that for TCTGTCGACCACACTGACCCAG was -0.682.
Note: reference of the scale not given here.
